Shown are actives, neighbours in structure and some others; about 3.1% of the full set was active somewhere.
Tau fluor cs – Counterscreen qHTS for Inhibitors of Tau Fibril Formation, Fluorescence Polarization | Potency, µM (series often up to 57.7 µM), for the others: at the top dose activity change, negative = decrease | tau K18 P301L Alexa594 fluorescence, heparin fibrillization | hit rate 0.93% among 280,000; also: nearly all actives have a fitted effect of over 55% in size
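Human K18 P301L tau (15 uM unlabeled plus 0.24 uM Alexa 594-labeled, final) in 100 mM sodium acetate pH 7 was mixed with compound and 20 uM heparin and incubated 6 hr at 37 C.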
Tau fibril FP – qHTS for Inhibitors of Tau Fibril Formation, Fluorescence Polarization; Microtubule-associated protein tau (Homo sapiens), P10636; K18 P301L tau heparin fibrillization, Alexa594 FP, 6 h; Potency, µM (top dose mostly 57.7 µM), inactives show top-dose activity, negative = inhibition, hits mostly inhibitors; hit rate 0.39% among 280,000; AID 1468, 2008; also: nearly all actives have a fitted effect of over 55% in size
Target sequence (P10636 561-689 P618L limits assumed): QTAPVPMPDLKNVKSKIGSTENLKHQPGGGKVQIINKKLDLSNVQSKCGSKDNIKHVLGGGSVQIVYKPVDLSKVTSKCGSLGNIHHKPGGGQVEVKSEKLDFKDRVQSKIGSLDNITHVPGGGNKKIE
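Steps: dispense K18 P301L tau (15 uM plus 0.24 uM Alexa 594 tracer, final) in pH 7 sodium acetate; add compound; add heparin (20 uM final); incubate 6 hr, 37 C; add ThT (30 uM final); after 1 hr ambient, read FP.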
Tau ThT inhib – qHTS for Inhibitors of Tau Fibril Formation, Thioflavin T Binding. Microtubule-associated protein tau (Homo sapiens), P10636. hit rate 2.1% among 270,000. Potency, µM (doses to about 57.4 µM), for inactives: top-dose activity, negative = inhibition, hits mostly inhibitors. recombinant tau K18 P301L (four-repeat tau fragment), heparin-induced fibrillization, ThT fluorescence; also: nearly all actives have a fitted effect of over 55% in size
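In this qHTS, human K18 P301L tau is incubated with compound and heparin for 6 hr at 37 C, and Thioflavin T fluorescence then reports fibril load.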
TRb SRC2 PPI – qHTS for Inhibitors of the Interaction of Thyroid Hormone Receptor and Steroid Receptor Coregulator 2 | TRbeta-SRC2 peptide binding, fluorescence polarization; receptor liganded with 1 µM T3 | hit rate 0.065% among 280,000 | Potency, µM (doses to about 106 µM), inactives show top-dose activity change, negative = inhibition, hits mostly inhibitors | AID 1469, 2008 | Thyroid hormone receptor beta (Homo sapiens), P10828;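 also: plate controls were bound peptide for no effect and peptide without receptor for full effect; nearly all actives have a fitted effect of over 50% in size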
Target sequence (P10828 whole entry, looked up): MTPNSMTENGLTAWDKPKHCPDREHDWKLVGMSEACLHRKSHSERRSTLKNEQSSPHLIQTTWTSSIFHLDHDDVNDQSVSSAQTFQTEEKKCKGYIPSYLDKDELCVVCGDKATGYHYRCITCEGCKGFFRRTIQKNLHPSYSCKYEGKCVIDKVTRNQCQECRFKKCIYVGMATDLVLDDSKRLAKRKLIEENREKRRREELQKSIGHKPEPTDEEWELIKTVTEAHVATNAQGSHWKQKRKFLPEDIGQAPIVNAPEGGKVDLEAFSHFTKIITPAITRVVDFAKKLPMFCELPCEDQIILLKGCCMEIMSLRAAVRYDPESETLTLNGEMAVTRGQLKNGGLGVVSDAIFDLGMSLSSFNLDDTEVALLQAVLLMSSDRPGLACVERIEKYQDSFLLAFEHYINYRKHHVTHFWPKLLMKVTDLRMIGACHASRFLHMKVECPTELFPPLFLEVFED
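Each compound concentration gave % activity, normalized to unbound and bound Texas Red SRC2 controls, from polarization read after 5 hr ambient incubation with T3-loaded human TRb LBD.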
TR SRC2 fluor cs – Total Fluorescence Counterscreen for Inhibitors of the Interaction of Thyroid Hormone Receptor and Steroid Receptor Coregulator 2; TRb/SRC2 Texas Red total fluorescence interference; Potency, µM (doses to about 106 µM), for the others: top-dose fluorescence change, negative = quenching; hit rate 0.29% among 280,000; active = well fitted curve in either direction with a large enough effect; inconclusive = small, poorly fitted or top-dose-only effect
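Human TRβ ligand-binding domain (0.6 uM) and Texas Red SRC2 peptide (20 nM) in Tris buffer with 1 uM T3 and 5% DMSO were incubated with pinned compound for 5 hr at ambient temperature. Total fluorescence was computed as S + 2P (555/632 nm).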
An asterisk follows results filed as active; ? = inconclusive; / = not tested or not shown; [ ] = dose if it differs, or a comment. Unless noted, calls follow the shape of the dose curve; as a rule, active = well fitted curve in the direction sought with a large enough effect; inconclusive = small, poorly fitted or top-dose-only effect, or another doubt; inactive = no such curve, though single readings can be large; an effect the other way counts as inactive or inconclusive. Unless noted, % is scaled to controls: 0 for no effect and ±100 for the full control effect; potency is read from the fitted curve at half-maximal effect.

SMILES	Tau fluor cs	Tau fibril FP	Tau ThT inhib	TRb SRC2 PPI	TR SRC2 fluor cs
COc1ccc2nc(Nc3sc4c(c3C(N)=O)CCCC4)sc2c1	?	2%	7.1µM*	-6%	?
Cc1ccc2c(C)c(C(=O)N(Cc3ccc(Cl)cc3)C3CCS(=O)(=O)C3)oc2c1 (stereo not given)	-20%	-11%	-2%	-6%	4%
CCCN1C(=O)/C(=C/c2c(NCCCOCC)nc3c(C)cccn3c2=O)SC1=S	-8%	?	-9%	-6%	-5%
CCOc1ccc(N=C/C=C/c2ccccc2)c(O)c1	?	?	4.5µM*	-9%	-1%
CC(=O)Nc1ccc(C2Sc3ccccc3NC3=C2C(=O)c2ccccc23)cc1 (stereo not given)	11µM*[quencher]	?	?	3%	-5%
O=C(CSc1ccccn1)Nc1ccc2c(c1)C(=O)c1ccccc1C2=O	?	10%	-9%	1%	-14%
Oc1c(N=Nc2ccccn2)ccc2ccccc12	?	?	4.5µM*	-2%	-10%
C=CCn1c(=O)/c(=C2/Sc3cc(OC)ccc3N2C)s/c1=C1\C(=O)N(CC)C(=S)N1C	-20%	19%	10µM*	-4%	-1%
CCN(CC)c1ccc(NC(=O)CN2C(=O)c3cccnc3Sc3ccccc32)c(C)c1	-13%	10%	?	-5%	0%
COc1cc(CSc2ncc(CO)n2Cc2ccc(C)cc2)cc(OC)c1	-7%	-9%	-6%	-4%	-4%
O=S(=O)(c1ccc2nc(-c3ccccc3)[nH]c2c1)N1CCN(c2cccc(Cl)c2)CC1	?	?	-4%	-1%	-7%
COc1ccc(C(=O)C2C3C4COC(O4)C(=O)C3C3C=Cc4ccccc4N32)c(OC)c1 (stereo not given)	20µM*[fluorescent]	11µM*	20µM*	7.1µM*	22µM*[fluorescent]
Cc1ccc(NC(=O)c2ccccc2[N+](=O)[O-])nc1	-10%	-5%	-6%	-4%	-3%
CC1=C(C#N)C(c2ccccc2)C2=C(N1)c1ccccc1C2=O (stereo not given)	25µM*[quencher]	-12%	13µM*	0%	-2%
Cc1cc(N(CCO)CCO)ccc1N=Nc1cc(F)ccc1F	?	14%	10µM*	1%	-2%
CCCS(=O)(=O)c1ncc(Cl)c(C(=O)Nc2c(C(=O)Nc3ccccc3)oc3ccccc23)n1	?	-8%	7.1µM*	5%	?
CCOC(=O)N1CCc2c(sc(NCc3sccc3C)c2C(=O)Nc2cc(OC)ccc2OC)C1	?	-2%	?	0%	-6%
O=C(O)C1Nc2c(C(=O)N3CCOCC3)cccc2C2C=CCC12 (stereo not given)	?	?	14µM*	-6%	20%
CCOc1ccc(-c2noc(CSc3nnc(Cc4ccccc4)n3-c3cccc(C)c3)n2)cc1	-18%	0%	?	4%	-5%
Cc1cccc(Oc2cc(NC(=O)c3ccccc3)cc([N+](=O)[O-])c2)c1	7.1µM*[quencher]	-9%	0%	-5%	-8%
COc1cc(-c2cc3n(C)c(C)c(CCC(=O)O)c(=O)n3n2)cc(OC)c1OC	-14%	-10%	-11%	-13%	-2%
Cc1ccc(C2NC(=O)c3c(sc4c3CCN(C)C4)N2)s1 (stereo not given)	-14%	?	14µM*	-23%	28%
Cc1cccnc1NC(=S)NC(=O)/C=C/c1ccco1	-27%	?	28µM*	14%	?
Cc1ccc(NC(=O)CSc2cn(CC(=O)N3CCCC3)c3ccccc23)cc1Cl	-28%	?	-16%	-5%	-1%
CCS(=O)(=O)c1ccc2oc(Nc3cc(C)cc(C)c3)nc2c1	?	0%	-11%	-2%	0%
SMILES	Tau fluor cs	Tau fibril FP	Tau ThT inhib	TRb SRC2 PPI	TR SRC2 fluor cs
CCc1cc2c(nc1CC)CCN(CC/C(C)=N/OC[C@@H](O)[C@@H]1O[C@@H]3OC(C)(C)O[C@@H]3[C@H]1O)C2	0%[11.6 µM]	1%[11.6 µM]	-3%[11.5 µM]	-4%[11.2 µM]	-3%[11.2 µM]
O=C(NCC(c1ccc2c(c1)OCO2)N1CCOCC1)C(=O)Nc1ccccc1 (stereo not given)	-2%	-9%	1%	4%	-2%
COc1ccccc1C(=O)OCc1cc(=O)n2nc(C3CC3)sc2n1	0%	5%	-13%	-4%	0%
Oc1ccc(-c2nc3ncccn3c2Nc2ccc3c(c2)OCCO3)cc1	25µM*[quencher]	12%	?	-3%	-8%
O=C(c1ccc(CSc2nc3ccncc3n2Cc2cccc(F)c2)cc1)N1CCCCCC1	-1%	3%	-2%	1%	-2%
COc1ccccc1C(=O)Nc1cc(Cl)ccc1O	-7%	6%	-9%	-14%	-2%
COc1ccc(CNC(=O)CCCN2C(=O)c3cccnc3Oc3ccc(Cl)cc32)cc1	-10%	-1%	-3%	4%	6%
Oc1ccc2ccccc2c1N=Nc1ccccc1	/	/	/	100µM*	112µM*[fluorescent]
CCS(=O)(=O)N1CC(=O)N(c2cccc(Cl)c2C)C(C)(C(=O)NC2CCCCC2)C1 (stereo not given)	7%	-5%	8%	-6%	-9%
O=C1NC(=O)C(c2ccccc2[N+](=O)[O-])=C1Nc1ccc(O)c(Cl)c1	?	?	7.9µM*	2%	-21%
CCc1cccc(NC(=O)c2cc3c(=O)n(Cc4ccccc4)ccc3nc2C)c1	-18%	-9%	-18%	1%	-6%
COC(=O)C1=C(C(=O)OC)SC2(S1)C(C(=O)OC)=C(C(=O)OC)SC1=C2c2cccc(C)c2NC1(C)C	?	?	14µM*	2%	-8%
COc1cc2nc(N(C)CCCNC(=O)[C@@H]3CCCO3)nc(N)c2cc1OC	/	/	/	-5%[53 µM]	0%[53 µM]
O=C1CCC/C(=N/Nc2ccc(Cl)cc2)C1	?	?	25µM*	-6%	0%
NS(=O)(=O)c1ccc(N/N=C2/CCCc3ccccc32)c([N+](=O)[O-])c1	2%	-4%	7%	3%	1%
O=C(CNc1ccccc1)c1ccc([N+](=O)[O-])cc1	?	?	14µM*	4%	0%
Cc1cc(C)cc(NC(=O)CSc2nncn3c2cc2occc23)c1	-23%	-9%	?	0%	-2%
COc1ccc(NC(=O)c2ccc(-c3ccc([N+](=O)[O-])cc3)o2)cc1	?	12%	1.3µM*	?	32µM*[quencher]
Fc1ccccc1N=C1NN=C(c2ccccc2)CS1	?	?	22µM*	-4%	-2%

Source: PubChem
